The list is not random: actives were taken first. Their share in the collection is about 12%.
PLK1 PBD block: qHTS for Inhibitors of PLK1-PDB (polo-like kinase 1 - polo-box domain): Primary Screen. Serine/threonine-protein kinase PLK1 (Homo sapiens), P53350. Plk1 PBD binding of FITC phosphopeptide, fluorescence polarization. Potency, µM, for the others: max response, negative = inhibition, actives largely listed as inhibitors. 2.8% of 360,000 active. AID 720504, 2013; note: series mostly up to about 57 µM; % is set by controls: 0 for no effect and ±100 for the full control effect; nearly all actives have a fitted effect of over 65% in size
Target sequence (P53350 whole entry, looked up, the tested form may be a part): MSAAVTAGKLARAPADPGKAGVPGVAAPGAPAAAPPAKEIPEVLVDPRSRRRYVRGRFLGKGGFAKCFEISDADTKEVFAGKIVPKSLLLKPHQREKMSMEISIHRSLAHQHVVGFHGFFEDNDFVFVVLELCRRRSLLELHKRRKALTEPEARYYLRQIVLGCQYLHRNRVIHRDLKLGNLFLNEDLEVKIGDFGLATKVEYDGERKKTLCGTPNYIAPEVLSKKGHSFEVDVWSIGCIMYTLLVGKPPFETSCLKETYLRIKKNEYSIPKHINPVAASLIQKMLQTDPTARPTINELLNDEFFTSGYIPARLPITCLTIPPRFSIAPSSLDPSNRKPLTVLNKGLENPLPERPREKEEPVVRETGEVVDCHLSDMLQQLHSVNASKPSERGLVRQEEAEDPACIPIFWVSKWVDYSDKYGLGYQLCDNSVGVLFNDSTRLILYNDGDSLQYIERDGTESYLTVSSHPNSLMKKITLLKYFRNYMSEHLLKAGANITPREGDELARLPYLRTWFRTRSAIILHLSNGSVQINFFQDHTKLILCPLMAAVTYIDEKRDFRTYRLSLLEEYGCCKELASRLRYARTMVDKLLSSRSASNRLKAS
Sfp inh: qHTS Assay for Inhibitors of Bacillus subtilis Sfp phosphopantetheinyl transferase (PPTase); Biochemical Sfp PPTase activity, qHTS; Potency, µM, inactives show largest response in the series, negative = inhibition, usual class: inhibitors; 3.5% of 310,000 active; AID 1490, 2009;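 note: the enzyme is Sfp with the accession as filed and its product quenches rhodamine fluorescence; 0% = enzyme reaction without inhibitor and -100% = no enzyme wells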
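With Hepes-Na pH 7.6 buffer containing 10 mM MgCl2, Sfp (15 nM) modified BHQ-2-YbbR (12.5 uM) using rhodamine-CoA (5 uM). Two reads 30 minutes apart at 525/598 nm yielded each well's rate.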
HP1b binding inh: HTS for Inhibitors of HP1-beta Chromodomain Interactions with Methylated Histone Tails; Chromobox protein homolog 1 (Homo sapiens), P83916; AlphaScreen HP1-beta / biotin-H3K9me3 peptide binding; Potency, µM (top dose mostly 114 µM), without a hit: at the highest dose activity change, negative = inhibition, hits mostly inhibitors; 0.56% of 390,000 active; AID 540317, 2011; note: nearly all actives have a fitted effect of over 70% in size
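Compound inhibition of the preformed complex between 50 nM HP1-beta and 50 nM biotinylated H3K9me3 peptide was read by AlphaScreen. Buffer was PBS pH 7.4 with 0.01% Tween-20. Incubations ran 30 min at room temperature, with 10 ug/mL donor/acceptor beads.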
JMJD2A Tudor inh: qHTS Assay for Inhibitors of JMJD2A-Tudor Domain; Lysine-specific demethylase 4A (Homo sapiens), O75164; AlphaScreen JMJD2A-Tudor / H3K4me3 peptide binding; Potency, µM (series often up to 114 µM), without a hit: top-dose activity change, negative = inhibition, hits mostly inhibitors; 4.4% of 390,000 active; note: % is set by controls: 0 for no effect and ±100 for the full control effect; nearly all actives have a fitted effect of over 50% in size
BAZ2B block: qHTS Assay for Inhibitors of BAZ2B; 4.4% of 360,000 active; AlphaScreen BAZ2B-H3K14Ac peptide displacement; Potency, µM (top dose mostly 114 µM), for inactives: at the highest dose activity change, negative = inhibition, actives largely listed as inhibitors; Bromodomain adjacent to zinc finger domain protein 2B (Homo sapiens), Q9UIF8; note: % is set by controls: 0 for no effect and ±100 for the full control effect; nearly all actives have a fitted effect of over 60% in size
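AlphaScreen displacement: compounds (up to 110uM) incubated 30 min at room temperature with a preformed 50 nM BAZ2B/50 nM biotinylated H3K14Ac peptide complex in PBS pH 7.4 with Tween-20. Donor and acceptor beads at 10 ug/mL final added, 20 min light-protected before reading.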
G9a inh: qHTS Assay for Inhibitors of Histone Lysine Methyltransferase G9a; G9a H3K9 monomethylation, AlphaScreen, 2 h; Potency, µM (titrated, usually from 102 µM), inactives show at the highest dose activity, negative = inhibition, most hits filed as inhibitors; 8.8% of 350,000 active; note: % is set by controls: 0 for no effect and ±100 for the full control effect; nearly all actives have a fitted effect of over 75% in size
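Quantitative HTS format: methyltransferase activity on a biotin-tagged H3K9 peptide is measured by AlphaScreen, using a rabbit anti-monomethyl-H3K9 antibody with streptavidin donor and anti-IgG acceptor beads. Final levels are 20 nM enzyme, 500 nM peptide, 20 uM SAM; 2 h RT.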
Starred values were filed as active, the others as inactive; ? = inconclusive; . = no result given; ! = repeats disagree; [ ] = another dose, or the depositor's remark. Calls come from the whole dose curve; as a rule, active = well fitted curve in the direction sought with a large enough effect; inconclusive = small, poorly fitted or top-dose-only effect, or another doubt; inactive = no such curve, though single readings can be large; an effect the other way counts as inactive or inconclusive. Potency is the fitted concentration of half-maximal effect.

SMILES | PLK1 PBD block | Sfp inh | HP1b binding inh | JMJD2A Tudor inh | BAZ2B block | G9a inh
Fc1ccc(-c2nnc(SCc3ncc(-c4ccccc4)o3)n2CC2CCCO2)cc1 (stereo not given) | -15% | 1% | 61% | -22% | 9% | ?
CC(=O)N1c2ccc(S(=O)(=O)NCCC(=O)NCc3ccc(F)cc3)cc2CC1C (stereo not given) | 30µM* | 15% | 16% | ? | -11% | -6%[59 µM]
CCN(CC)c1ccc(C=C2C(=O)OC3(CCCCC3)OC2=O)cc1 | -22% | -25% | 26% | -31% | ? | ?
OC(CN1CCCCC1)Cn1c2ccccc2c2cc(Br)ccc21 (stereo not given) | -16% | -9% | 44% | -20% | -5% | -9%
CN(C)C(=O)NC1CCCCCCC1 | . | -8% | . | . | . | .
Cc1cc(C(=O)COC(=O)CC2Sc3ccccc3NC2=O)c(C)n1-c1ccccc1 (stereo not given) | -6% | 1% | -13% | ? | -36% | ?
Cc1cc(C(F)(F)F)nc(SCC(=O)NC2=NC(=O)C(C)S2)n1 (stereo not given) | ? | -42% | 4% | -25% | 5% | ?
Cc1cc(=O)n(Cc2cccc(Cl)c2)c2c1c(C)nn2-c1ccccc1 | . | . | 55% | 14% | -10% | 31%[59 µM]
COc1cccc(Nc2nnc(SCC(=O)Nc3sccc3C(N)=O)s2)c1 | -10% | ? | 16%[57 µM] | -26% | 79µM* | -12%[59 µM]
O=C(CSc1nc2ccccc2[nH]1)N1c2ccccc2Sc2ccccc21 | -5% | -18% | 5% | ? | ? | 45µM*
OC(COc1ccc(CNCCc2ccc(C(F)(F)F)cc2)cc1)CN1CCCCC1 (stereo not given) | -5% | 14% | 24% | -17% | -8% | ?
Cn1c(=O)cc(OCCCC(=O)Nc2cccc(Cl)c2)c2ccccc21 | -3% | . | . | . | . | .
Cc1cc(C(=O)CN2C(=O)NC(c3ccccc3)(c3ccccc3)C2=O)c(C)n1Cc1ccco1 | -8% | 6% | ? | -26% | -36% | -37%[59 µM]
Cc1ccc(C2=CSC3=NCCN23)cc1 | 2% | . | 25% | -1% | . | .
Cc1ccc(NC(=O)c2oc3c(c2C)-c2[nH]ncc2CC3)c(Cl)c1 | . | . | -6% | ? | -32% | ?
CCOC(=O)c1c(-c2ccccc2)csc1NC(=O)c1cc(-c2ccccc2OC)on1 | 24µM* | . | -16% | 1% | . | .
Cc1[nH]c2ccccc2c1N=Nc1cc(C(=O)O)cc(C(=O)O)c1 | -9% | -1% | -11% | -21% | ? | 35µM*
CCCCCOc1ccc(CSc2n[nH]c(C)n2)cc1 | 30µM* | -30% | -11% | ? | 5% | .
COc1ccc(C=O)c(OCc2cn(CC(=O)c3ccc(O)cc3)nn2)c1 | -17% | . | 6% | 79µM* | . | .
CCCCC(=O)Nc1nc2c(OC)cc([N+](=O)[O-])cc2s1 | -2% | 13% | 35% | -18% | -12% | 0%
O=C(O)C(S)[C@@H](S)C(=O)O (stereo not given in full) | . | -90% | . | . | . | ?
COc1ccc(NC(=O)C2CCN(S(=O)(=O)c3ccc4[nH]c(=O)ccc4c3)CC2)c(OC)c1 | . | . | 28%[57 µM] | 8% | 4% | 3%[59 µM]
CC(=O)Nc1ccc(/C=N/NS(=O)(=O)c2cc(C)ccc2C)cc1 | 1% | -11% | 36% | -4% | -37% | 50µM*
O=C(CN1CCCCCCC1)N/N=C/c1ccc(F)cc1F | -21% | -2% | ? | ? | -6% | 22µM*
CC(C)n1c(SCC(=O)Nc2ccc(N3CCOCC3)cc2)nnc1-c1ccco1 | -8% | 5% | 31% | 32µM* | -16% | -39%
SMILES | PLK1 PBD block | Sfp inh | HP1b binding inh | JMJD2A Tudor inh | BAZ2B block | G9a inh
Brc1cccc(Nc2nc(-c3cccnc3)cs2)c1 | -9% | -6% | 38% | -12% | -1% | .
COCCNC(=O)C1CCCN(Cc2cccc(Cl)c2)CC1 (stereo not given) | -9% | . | . | . | . | .
COc1ccc(C2=NN(CCC(=O)NCCc3ccccc3)C(=O)CC2)cc1 | . | . | 27% | -8% | 3% | -2%[59 µM]
CCC(C)Nc1c([N+](=O)[O-])cc(C)cc1[N+](=O)[O-] (stereo not given) | 0% | -2% | ? | 20µM* | 32µM* | 40µM*
CC(=NNC(=S)N1CC2CCC(CC2)C1)c1ccncn1 | -12% | . | ? | 14µM* | . | .
CCOC(=O)c1c(-c2ccccc2)oc2ccc(OCc3ccccc3Br)cc12 | . | . | 61% | 35% | 1% | 21%[59 µM]
O=C(Nc1ccc(Cl)c([N+](=O)[O-])c1)c1ccncc1 | -15% | ? | 41% | -11%[57.1 µM] | 4% | -15%[59 µM]
CCOc1ccc(C2/C(=C(/O)c3ccc4c(c3)CC(C)O4)C(=O)C(=O)N2CCCn2ccnc2)cc1OCC (stereo not given) | -1% | 10% | 17% | -5% | ? | -26%
Cc1cc(O)c(C(C)C)cc1N=C1CSC(=O)N1 | ? | 56µM* | 1% | -26% | -8% | ?
Cc1cc(C(=O)OCC(=O)Nc2sc3c(c2C#N)CCC(C)C3)c2ccccc2n1 (stereo not given) | ? | ? | -2% | -34% | -38% | 45µM*
CCN(CCNC(=O)CN(C)S(=O)(=O)c1cccc2nsnc12)c1ccccc1 | -4% | -13% | -2% | ? | ? | 40µM*
O=C1NC(c2cccs2)Nc2ccccc21 (stereo not given) | 2.7µM* | 4% | -9% | ? | 0% | ?
COc1cccc(C(=O)CSc2nnc(CNc3nc(-c4ccccc4)cs3)n2C)c1 | -6% | -3% | -19% | -31% | -14% | 8.9µM*
COc1ccc(CNC(=O)CCc2c(C)nc3nc(CNC(=O)OC(C)(C)C)nn3c2C)cc1 | . | . | 22% | 2% | 3% | -6%[59 µM]
CC(C)NC(=O)N1[C@H](c2cccs2)[C@@H](C)C(=O)[C@@H](C)[C@@H]1c1cccs1 | . | . | 11% | -19% | 1% | 8%[59 µM]
C1=CC2CC1CC2CN1CCN(Cc2ccccc2)CC1 (stereo not given) | -6% | 79µM* | ? | 1.1µM* | 23% | 2µM*
C=CCc1ccccc1OCC(O)CN1CCN(c2ccc(C)cc2)CC1 (stereo not given) | -3% | ? | ? | 3.5µM* | 28µM* | 13µM*
O=S(=O)([O-])CCC[n+]1c(/C=C\Nc2ccccc2)oc2ccc(-c3ccccc3)cc21 | . | -3% | . | . | 79µM* | -35%
Cc1ccc(OCC(=O)Nc2ccc3nc(SCC(=O)N4CCOCC4)sc3c2)cc1 | . | . | 49% | -5% | -10% | 10%[59 µM]
NS(=O)(=O)c1ccc(CCNC(=O)C2CCCN2S(=O)(=O)c2cccc3nsnc23)cc1 (stereo not given) | -7% | 8% | 30% | -2% | -3% | 79µM*

Source: PubChem BioAssay
